Results as given in the supplement of paper PMC10849652.
About 8,800 targets were measured; listed, in parts, are those with a hit and a random draw of the rest. About 0.5% of all pairs of compound and target were hits.

What was measured:
Assay in all cases: log2 fold change, soluble protein after heating vs DMSO (PISA); higher = thermal stabilisation; K562 lysate, 10 uM; active = over 0.2 and 3.5 SD of the protein, either way, in both replicates (recomputed)
lapatinib = compound: CS(=O)(=O)CCNCc1ccc(-c2ccc3ncnc(Nc4ccc(OCc5cccc(F)c5)c(Cl)c4)c3c2)o1 [lapatinib]
Method in brief: (§1)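 To prepare the extract, K562 pellets were dounce-homogenised in PBS pH 7.4 with 1 mM MgCl2, giving crude material at 1 mg/mL protein. This was treated with 10 μM compound for 30 min, then heated in aliquots for 3 min over 48°C-58°C before pooling and addition of NP-40 to 0.5% at 4°C. Centrifugation at 21,000xg for 90 min left soluble protein in the supernatant, which TMTpro 16plex LC-MS/MS quantified with equalised channel sums. Results are log-two fold changes in thermal stability compared with solvent controls, from duplicates.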

pictilisib = compound: CS(=O)(=O)N1CCN(Cc2cc3nc(-c4cccc5[nH]ncc45)nc(N4CCOCC4)c3s2)CC1 [pictilisib]
Method in brief: as §1

crizotinib = compound: C[C@@H](Oc1cc(-c2cnn(C3CCNCC3)c2)cnc1N)c1c(Cl)ccc(F)c1Cl [crizotinib]
Method in brief: as §1

[1] = compound: C[C@H](C1=CC=C(C=C1)C(=O)NC2=C3C=CNC3=NC=C2)N
Method in brief: as §1

duvelisib = compound: C[C@H](Nc1ncnc2nc[nH]c12)c1cc2cccc(Cl)c2c(=O)n1-c1ccccc1 [duvelisib]
Method in brief: as §1

gandotinib = compound: Cc1cc(Nc2cc(CN3CCOCC3)c3nc(C)c(Cc4ccc(Cl)cc4F)n3n2)n[nH]1 [gandotinib]
Method in brief: as §1

tozasertib = compound: Cc1cc(Nc2cc(N3CCN(C)CC3)nc(Sc3ccc(NC(=O)C4CC4)cc3)n2)n[nH]1 [tozasertib]
Method in brief: as §1

doramapimod = compound: Cc1ccc(-n2nc(C(C)(C)C)cc2NC(=O)Nc2ccc(OCCN3CCOCC3)c3ccccc23)cc1 [doramapimod]
Method in brief: as §1

bafetinib = compound: Cc1ccc(NC(=O)c2ccc(CN3CC[C@H](N(C)C)C3)c(C(F)(F)F)c2)cc1Nc1nccc(-c2cncnc2)n1 [bafetinib]
Method in brief: as §1

[2] = compound: Cc1cccc(CC(=O)N2CCc3c2ccc(-c2cn(C)c4ncnc(N)c24)c3F)n1
Method in brief: as §1

nilotinib = compound: Cc1cn(-c2cc(NC(=O)c3ccc(C)c(Nc4nccc(-c5cccnc5)n4)c3)cc(C(F)(F)F)c2)cn1 [nilotinib]
Method in brief: as §1

[3] = compound: Cc1nc(Nc2n[nH]c3c2CN(C(=O)N[C@H](CN(C)C)c2ccccc2)C3(C)C)c2sccc2n1
Method in brief: as §1

dasatinib = compound: Cc1nc(Nc2ncc(C(=O)Nc3c(C)cccc3Cl)s2)cc(N2CCN(CCO)CC2)n1 [dasatinib]
Method in brief: as §1

[4] = compound: Cc1ncc(-c2ccnc(Nc3ccc(S(C)(=O)=O)cc3)n2)n1C(C)C
Method in brief: as §1

[5] = compound: Cn1cc(-c2ccc3c(c2)CCN3C(=O)Cc2cccc(C(F)(F)F)c2)c2c(N)ncnc21
Method in brief: as §1

quisinostat = compound: Cn1cc(CNCC2CCN(c3ncc(C(=O)NO)cn3)CC2)c2ccccc21 [quisinostat]
Method in brief: as §1

tipifarnib = compound: Cn1cncc1[C@@](N)(c1ccc(Cl)cc1)c1ccc2c(c1)c(-c1cccc(Cl)c1)cc(=O)n2C [tipifarnib]
Method in brief: as §1

[6] = compound: NC(=O)Nc1cc(-c2cccc(F)c2)sc1C(=O)N[C@H]1CCCNC1
Method in brief: as §1

[7] = compound: NC(=O)c1cnc(N[C@@H]2CCCC[C@@H]2N)nc1Nc1cccc(-n2nccn2)c1
Method in brief: as §1

[8] = compound: NC1(c2ccc(-c3nc4ccn5c(=O)[nH]nc5c4cc3-c3ccccc3)cc2)CCC1
Method in brief: as §1

Measured: log2 fold change

BNIP3 (UniProt Q12983)
UniProt Q12983, sequence (Q12983 whole entry, looked up): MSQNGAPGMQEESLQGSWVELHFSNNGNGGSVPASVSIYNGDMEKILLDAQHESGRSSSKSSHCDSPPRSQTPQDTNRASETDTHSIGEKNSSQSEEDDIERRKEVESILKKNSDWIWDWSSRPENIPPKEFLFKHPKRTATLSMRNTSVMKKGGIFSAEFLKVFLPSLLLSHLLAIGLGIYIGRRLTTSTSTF
inactive: lapatinib -0.031 | pictilisib 0.049 | crizotinib -0.054 | duvelisib -0.166 | gandotinib 0.107 | tozasertib -0.046 | doramapimod -0.016 | bafetinib 0.023 | [2] 0.14 | nilotinib 0.037 | [3] -0.077 | dasatinib 0.014 | [4] -0.002 | [5] -0.02 | quisinostat -0.219 | tipifarnib 0.05 | [6] 0.061 | [7] -0.018 | [8] -0.007
active: [1] -0.371

ATP9B (UniProt O43861)
active: bafetinib 0.446
inactive: lapatinib -0.063 | pictilisib -0.269 | crizotinib 0.032 | [1] -0.181 | duvelisib -0.005 | gandotinib -0.037 | tozasertib 0.017 | doramapimod 0.136 | [2] 0.242 | nilotinib 0.05 | [3] 0.164 | dasatinib -0.04 | [4] -0.069 | [5] -0.049 | quisinostat 0.009 | tipifarnib -0.08 | [6] -0.021 | [7] 0.107 | [8] 0.064

CARS isoform 3 (UniProt P49589)
inactive: lapatinib -0.006 | pictilisib -0.006 | crizotinib 0.019 | [1] 0.003 | duvelisib -0.015 | gandotinib -0.045 | tozasertib 0.014 | doramapimod 0.014 | bafetinib -0.008 | [2] -0.011 | nilotinib -0.019 | [3] -0.007 | dasatinib -0.024 | [4] -0.007 | [5] 0.012 | quisinostat 0.048 | tipifarnib 0.007 | [6] 0.004 | [7] 0.001 | [8] -0.01

BNIP1 (UniProt Q12981)
inactive: lapatinib -0.007 | pictilisib 0.018 | crizotinib -0.062 | [1] 0.273 | duvelisib -0.059 | gandotinib -0.15 | tozasertib 0.017 | doramapimod 0.071 | bafetinib -0.019 | [2] -0.17 | nilotinib -0.004 | [3] -0.037 | dasatinib -0.005 | [4] -0.028 | [5] -0.045 | quisinostat -0.014 | tipifarnib -0.046 | [6] -0.034 | [7] -0.033 | [8] 0.057

CEP76 (UniProt Q8TAP6)
UniProt Q8TAP6, sequence (Q8TAP6 whole entry, looked up): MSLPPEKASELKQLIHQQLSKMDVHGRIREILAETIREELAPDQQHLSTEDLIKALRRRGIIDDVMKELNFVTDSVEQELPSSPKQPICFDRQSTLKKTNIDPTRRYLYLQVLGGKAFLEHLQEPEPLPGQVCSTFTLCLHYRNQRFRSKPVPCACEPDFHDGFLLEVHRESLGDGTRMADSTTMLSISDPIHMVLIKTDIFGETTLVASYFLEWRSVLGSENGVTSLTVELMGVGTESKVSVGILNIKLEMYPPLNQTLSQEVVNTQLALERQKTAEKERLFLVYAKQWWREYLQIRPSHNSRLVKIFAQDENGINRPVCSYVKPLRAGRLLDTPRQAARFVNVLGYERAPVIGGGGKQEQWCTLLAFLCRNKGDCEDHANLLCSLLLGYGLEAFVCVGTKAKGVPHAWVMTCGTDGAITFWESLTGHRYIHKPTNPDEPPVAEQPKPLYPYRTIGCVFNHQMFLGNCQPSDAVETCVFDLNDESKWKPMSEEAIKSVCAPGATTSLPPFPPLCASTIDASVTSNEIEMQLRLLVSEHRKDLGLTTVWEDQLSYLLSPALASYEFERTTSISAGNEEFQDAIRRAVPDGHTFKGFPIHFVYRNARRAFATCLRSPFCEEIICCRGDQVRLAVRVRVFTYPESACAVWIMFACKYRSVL
active: quisinostat -0.241
inactive: lapatinib -0.031 | pictilisib -0.073 | crizotinib -0.106 | [1] -0.063 | duvelisib 0.141 | gandotinib 0.007 | tozasertib 0.079 | doramapimod 0.085 | bafetinib -0.115 | [2] 0.027 | nilotinib -0.005 | [3] -0.021 | dasatinib -0.002 | [4] -0.021 | [5] -0.005 | tipifarnib 0.006 | [6] -0.01 | [7] -0.015 | [8] -0.02

C19orf54 (UniProt Q5BKX5)
inactive: lapatinib -0.003 | pictilisib -0.089 | crizotinib -0.019 | [1] -0.011 | duvelisib -0.076 | gandotinib -0.046 | tozasertib -0.008 | doramapimod -0.036 | bafetinib -0.01 | [2] 0.027 | nilotinib 0.012 | [3] -0.006 | dasatinib -0.037 | [4] -0.016 | [5] 0.006 | quisinostat 0.006 | tipifarnib -0.007 | [6] 0.098 | [7] 0.016 | [8] 0.003

CCDC25 (UniProt Q86WR0)
UniProt Q86WR0, sequence (Q86WR0 whole entry, looked up): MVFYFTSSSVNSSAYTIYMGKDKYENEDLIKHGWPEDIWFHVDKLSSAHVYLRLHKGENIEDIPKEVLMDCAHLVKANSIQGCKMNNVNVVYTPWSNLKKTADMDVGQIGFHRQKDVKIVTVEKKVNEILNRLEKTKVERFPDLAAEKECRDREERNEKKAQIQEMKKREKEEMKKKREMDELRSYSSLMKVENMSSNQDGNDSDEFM
inactive: lapatinib -0.028 | pictilisib -0.001 | crizotinib -0.015 | duvelisib 0.011 | gandotinib -0.062 | tozasertib -0.021 | doramapimod 0.065 | bafetinib 0.008 | [2] -0.095 | nilotinib 0.016 | [3] -0.023 | dasatinib -0.043 | [4] -0.021 | [5] -0.013 | quisinostat -0.039 | tipifarnib 0.002 | [6] 0 | [7] 0.024 | [8] -0.031
active: [1] 0.487

ATG4A (UniProt Q8WYN0)
inactive: lapatinib -0.017 | pictilisib -0.02 | crizotinib -0.033 | [1] -0.061 | duvelisib -0.009 | gandotinib -0.025 | tozasertib 0.044 | doramapimod 0.008 | bafetinib -0.014 | [2] 0.063 | nilotinib -0.022 | [3] 0.018 | dasatinib -0.064 | [4] 0.037 | [5] -0.038 | quisinostat -0.042 | tipifarnib -0.015 | [6] 0.096 | [7] -0.02 | [8] 0

CAMKK1 isoform 2 (UniProt Q8N5S9)
UniProt Q8N5S9, sequence (Q8N5S9 whole entry, looked up): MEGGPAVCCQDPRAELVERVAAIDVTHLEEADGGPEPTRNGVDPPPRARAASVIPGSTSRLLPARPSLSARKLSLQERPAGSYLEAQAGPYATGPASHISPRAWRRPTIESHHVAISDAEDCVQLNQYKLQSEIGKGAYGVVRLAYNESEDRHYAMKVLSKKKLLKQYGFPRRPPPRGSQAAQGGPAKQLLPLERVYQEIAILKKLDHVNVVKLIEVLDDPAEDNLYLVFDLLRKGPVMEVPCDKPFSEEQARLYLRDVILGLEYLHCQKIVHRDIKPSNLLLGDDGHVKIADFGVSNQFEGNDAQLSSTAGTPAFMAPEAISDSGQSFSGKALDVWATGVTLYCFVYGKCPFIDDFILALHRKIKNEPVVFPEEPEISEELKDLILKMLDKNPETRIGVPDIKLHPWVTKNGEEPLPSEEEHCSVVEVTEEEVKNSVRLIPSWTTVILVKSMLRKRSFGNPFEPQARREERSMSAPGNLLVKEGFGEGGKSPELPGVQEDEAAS
inactive: lapatinib 0.061 | pictilisib -0.074 | crizotinib -0.023 | [1] 0.032 | duvelisib -0.069 | tozasertib -0.067 | doramapimod 0.016 | bafetinib -0.021 | [2] -0.033 | nilotinib -0.013 | [3] 0.144 | dasatinib 0.05 | [4] 0.064 | [5] 0.189 | quisinostat -0.072 | tipifarnib -0.064 | [6] 0.047 | [7] -0.002 | [8] 0.007
active: gandotinib 0.424

CARD11 (UniProt Q9BXL7)
active: pictilisib -0.287
inactive: lapatinib 0.001 | crizotinib -0.018 | [1] -0.025 | duvelisib 0.029 | gandotinib -0.035 | tozasertib -0.021 | doramapimod 0.028 | bafetinib -0.059 | [2] 0.038 | nilotinib -0.047 | [3] 0.04 | dasatinib -0.053 | [4] 0.043 | [5] 0.004 | quisinostat -0.031 | tipifarnib -0.015 | [6] 0.025 | [7] 0.048 | [8] 0.009

C12orf45 (UniProt Q8N5I9)
inactive: lapatinib -0.027 | pictilisib -0.031 | crizotinib 0.042 | duvelisib -0.014 | gandotinib 0.148 | tozasertib -0.044 | doramapimod -0.023 | bafetinib 0.001 | [2] 0.072 | nilotinib -0.026 | [3] -0.003 | dasatinib 0.019 | [4] -0.017 | [5] 0.035 | quisinostat -0.019 | tipifarnib -0.014 | [6] -0.015 | [7] 0 | [8] 0.024
active: [1] -0.269

ATM (UniProt Q13315)
UniProt Q13315, sequence (Q13315 whole entry, looked up): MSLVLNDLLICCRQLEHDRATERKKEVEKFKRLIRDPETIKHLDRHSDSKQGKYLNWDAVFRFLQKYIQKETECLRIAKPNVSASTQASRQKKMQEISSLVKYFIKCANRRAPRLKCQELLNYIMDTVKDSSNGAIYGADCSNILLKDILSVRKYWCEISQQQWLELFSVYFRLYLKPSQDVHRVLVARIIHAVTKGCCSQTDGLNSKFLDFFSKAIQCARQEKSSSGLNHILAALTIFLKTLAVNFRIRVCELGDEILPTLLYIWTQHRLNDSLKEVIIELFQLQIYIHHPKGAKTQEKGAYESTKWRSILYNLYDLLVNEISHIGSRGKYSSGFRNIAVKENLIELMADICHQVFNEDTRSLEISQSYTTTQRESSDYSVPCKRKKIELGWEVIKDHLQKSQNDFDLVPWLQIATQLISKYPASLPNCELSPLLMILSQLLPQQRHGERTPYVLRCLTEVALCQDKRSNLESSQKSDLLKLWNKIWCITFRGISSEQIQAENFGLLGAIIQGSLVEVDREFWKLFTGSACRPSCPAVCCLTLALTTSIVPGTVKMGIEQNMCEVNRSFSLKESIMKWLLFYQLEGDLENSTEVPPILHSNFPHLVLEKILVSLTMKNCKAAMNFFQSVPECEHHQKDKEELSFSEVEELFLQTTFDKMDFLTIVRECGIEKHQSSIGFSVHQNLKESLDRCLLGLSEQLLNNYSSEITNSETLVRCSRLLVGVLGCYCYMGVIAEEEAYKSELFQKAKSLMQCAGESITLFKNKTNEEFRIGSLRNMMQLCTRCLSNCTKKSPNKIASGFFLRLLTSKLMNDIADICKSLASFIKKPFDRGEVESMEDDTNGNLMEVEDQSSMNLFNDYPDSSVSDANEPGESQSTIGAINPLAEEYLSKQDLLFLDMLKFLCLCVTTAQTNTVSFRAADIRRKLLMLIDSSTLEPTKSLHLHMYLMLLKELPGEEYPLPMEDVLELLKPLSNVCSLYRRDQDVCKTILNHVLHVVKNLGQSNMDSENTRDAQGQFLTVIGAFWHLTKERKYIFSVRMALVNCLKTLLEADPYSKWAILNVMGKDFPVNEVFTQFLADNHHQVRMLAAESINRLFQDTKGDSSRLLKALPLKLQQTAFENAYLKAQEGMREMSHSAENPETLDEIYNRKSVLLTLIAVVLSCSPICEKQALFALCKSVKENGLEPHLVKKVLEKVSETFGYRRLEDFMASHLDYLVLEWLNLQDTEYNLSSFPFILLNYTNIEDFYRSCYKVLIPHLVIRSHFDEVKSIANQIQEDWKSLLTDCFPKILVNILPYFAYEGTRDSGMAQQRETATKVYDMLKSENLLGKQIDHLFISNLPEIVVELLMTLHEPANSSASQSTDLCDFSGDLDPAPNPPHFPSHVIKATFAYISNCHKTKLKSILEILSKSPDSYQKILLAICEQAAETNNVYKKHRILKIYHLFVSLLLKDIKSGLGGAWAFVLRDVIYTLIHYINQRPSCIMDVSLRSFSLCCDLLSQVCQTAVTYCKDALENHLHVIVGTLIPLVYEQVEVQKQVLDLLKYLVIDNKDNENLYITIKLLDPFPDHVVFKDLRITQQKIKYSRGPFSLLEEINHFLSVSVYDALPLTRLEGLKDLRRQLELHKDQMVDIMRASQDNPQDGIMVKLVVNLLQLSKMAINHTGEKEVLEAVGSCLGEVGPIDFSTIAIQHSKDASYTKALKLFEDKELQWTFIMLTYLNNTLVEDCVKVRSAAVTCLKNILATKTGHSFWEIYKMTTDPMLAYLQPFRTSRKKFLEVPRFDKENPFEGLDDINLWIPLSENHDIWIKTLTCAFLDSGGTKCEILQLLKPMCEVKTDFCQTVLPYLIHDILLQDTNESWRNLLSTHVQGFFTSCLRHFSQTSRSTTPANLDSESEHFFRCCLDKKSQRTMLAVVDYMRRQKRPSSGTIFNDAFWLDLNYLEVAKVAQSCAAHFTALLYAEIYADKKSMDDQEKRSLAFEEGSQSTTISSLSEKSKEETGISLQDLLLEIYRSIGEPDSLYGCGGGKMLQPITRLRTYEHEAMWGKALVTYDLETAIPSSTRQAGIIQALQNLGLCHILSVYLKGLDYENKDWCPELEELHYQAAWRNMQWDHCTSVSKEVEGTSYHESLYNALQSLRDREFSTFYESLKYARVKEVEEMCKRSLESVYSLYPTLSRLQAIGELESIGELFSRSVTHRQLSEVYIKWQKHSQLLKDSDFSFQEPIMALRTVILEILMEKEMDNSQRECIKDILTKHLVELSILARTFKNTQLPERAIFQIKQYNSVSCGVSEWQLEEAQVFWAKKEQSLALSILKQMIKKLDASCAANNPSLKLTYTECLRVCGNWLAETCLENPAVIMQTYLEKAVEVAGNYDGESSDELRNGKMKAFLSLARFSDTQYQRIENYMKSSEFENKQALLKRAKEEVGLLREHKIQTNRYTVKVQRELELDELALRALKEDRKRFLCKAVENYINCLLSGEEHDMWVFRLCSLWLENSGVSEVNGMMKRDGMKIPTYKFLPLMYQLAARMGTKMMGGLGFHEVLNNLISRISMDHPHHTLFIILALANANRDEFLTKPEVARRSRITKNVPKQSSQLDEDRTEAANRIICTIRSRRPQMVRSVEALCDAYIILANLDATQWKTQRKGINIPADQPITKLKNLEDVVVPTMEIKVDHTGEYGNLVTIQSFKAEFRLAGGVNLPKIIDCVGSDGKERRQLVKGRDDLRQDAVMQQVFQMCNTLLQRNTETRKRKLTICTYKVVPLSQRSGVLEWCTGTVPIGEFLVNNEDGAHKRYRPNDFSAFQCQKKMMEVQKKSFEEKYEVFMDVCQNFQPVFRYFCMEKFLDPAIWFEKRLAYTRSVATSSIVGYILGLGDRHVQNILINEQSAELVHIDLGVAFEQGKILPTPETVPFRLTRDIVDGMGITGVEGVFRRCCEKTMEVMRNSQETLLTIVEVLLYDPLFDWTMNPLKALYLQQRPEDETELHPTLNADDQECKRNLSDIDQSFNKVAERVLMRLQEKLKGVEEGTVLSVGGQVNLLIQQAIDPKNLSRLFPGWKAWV
inactive: lapatinib -0.018 | pictilisib -0.055 | crizotinib -0.045 | [1] -0.112 | duvelisib -0.035 | gandotinib 0.014 | tozasertib -0.04 | doramapimod 0.051 | bafetinib -0.01 | [2] 0.08 | nilotinib -0.019 | [3] -0.019 | dasatinib -0.071 | [4] 0.084 | [5] 0.038 | quisinostat 0.039 | tipifarnib 0.009 | [6] 0.009 | [7] 0.039 | [8] 0.008

BCL2L12 (UniProt Q9HB09)
inactive: lapatinib 0.164 | pictilisib -0.184 | crizotinib 0.01 | [1] 0.045 | duvelisib 0.009 | gandotinib -0.003 | tozasertib -0.056 | doramapimod -0.016 | bafetinib -0.296 | [2] 0.057 | nilotinib -0.12 | [3] -0.007 | dasatinib -0.129 | [4] -0.004 | [5] 0.046 | quisinostat 0.022 | tipifarnib 0.075 | [6] -0.041 | [7] 0.121 | [8] 0.013

ATG4B (UniProt Q9Y4P1)
inactive: lapatinib 0.012 | pictilisib -0.042 | crizotinib -0.087 | [1] 0.114 | duvelisib 0.01 | gandotinib -0.128 | tozasertib -0.013 | doramapimod 0.004 | bafetinib -0.008 | [2] -0.059 | nilotinib 0.045 | [3] 0.001 | dasatinib -0.049 | [4] 0.008 | [5] 0.044 | quisinostat -0.055 | tipifarnib -0.019 | [6] 0.024 | [7] -0.05 | [8] 0.005

CASP6 (UniProt P55212)
UniProt P55212, sequence (P55212 whole entry, looked up): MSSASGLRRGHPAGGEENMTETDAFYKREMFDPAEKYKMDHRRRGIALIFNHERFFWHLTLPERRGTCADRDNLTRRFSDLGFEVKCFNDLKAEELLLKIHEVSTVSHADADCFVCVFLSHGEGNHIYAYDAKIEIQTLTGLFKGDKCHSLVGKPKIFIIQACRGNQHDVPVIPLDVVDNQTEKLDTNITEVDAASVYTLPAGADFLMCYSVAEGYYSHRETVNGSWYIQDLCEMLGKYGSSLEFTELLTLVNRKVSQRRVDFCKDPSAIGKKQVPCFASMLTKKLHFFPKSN
inactive: lapatinib 0.024 | pictilisib -0.004 | crizotinib 0.009 | [1] 0.195 | duvelisib 0.003 | gandotinib -0.02 | tozasertib 0.022 | doramapimod 0.013 | bafetinib 0.054 | [2] -0.038 | nilotinib 0.018 | [3] 0.017 | dasatinib 0.005 | [4] -0.026 | [5] -0.001 | quisinostat 0.013 | tipifarnib -0.027 | [6] -0.034 | [7] 0.003 | [8] 0.023

CDS2 (UniProt O95674)
inactive: lapatinib 0.02 | pictilisib -0.007 | crizotinib 0.031 | [1] -0.029 | duvelisib 0.088 | gandotinib 0.048 | tozasertib 0.054 | doramapimod 0.009 | bafetinib 0.006 | [2] 0.019 | nilotinib -0.035 | [3] -0.093 | dasatinib 0.073 | [4] 0.062 | [5] -0.005 | quisinostat -0.045 | tipifarnib 0.093 | [6] -0.01 | [7] 0 | [8] -0.152
